ATXN viability = cell viability loss in ATXN counter-screen. S2 cells (HEK-293 line with an ATXN2-luciferase reporter) viability, CellTiter-Fluor protease fluorescence, 24 h. Potency, µM (highest dose often 56.7 µM), most hits filed as cytotoxic. 0.49% of 400,000 active. AID 651635; further: nearly all actives have a fitted effect of over 40% in size
TGFb SMAD3 inh = blocks TGF-b signaling | Potency, µM (top dose mostly 46.1 µM), for inactives: at the highest dose activity, negative = inhibition, usual class: inhibitors | HepG2 CAGA-GFP TGF-b/SMAD3 reporter, GFP fluorescence, 18 h; TGF-beta stimulated, 500 pg/mL final | AID 588855 | 1.2% of 410,000 active; further: on the % scale 0 is the no-effect control and ±100 the full control effect; nearly all actives have a fitted effect of over 65% in size
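First, reporter cells (HEPG2 CAGA-GFP) rested 2 h at 37 degrees C. Next, compounds were pinned in and TGF-beta added to 500 pg/mL final. After 18 h, GFP was imaged per cell and summed per well.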
Nrf2 inh = Nrf2 pathway inhibition. 2.1% of 360,000 active. Potency, µM (top dose mostly 46 µM), without a hit: top-dose activity change, negative = inhibition, usual class: inhibitors. AID 504444. A549 ARE-Fluc reporter, luciferase luminescence, 18-24 h; further: on the % scale 0 is the no-effect control and ±100 the full control effect; nearly all actives have a fitted effect of over 60% in size
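A549 ARE_Fluc cells, 5000/well, 5% FBS OPTI-MEM; compounds in dose-response, 18-24 h at 37 °C/5% CO2; CellTiter-Fluor viability read (Ex 405/Em 525), then BugLite luciferase luminescence = Nrf2 activity.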
ATXN2 expr inh = reduces ATXN2 reporter expression in HEK-293 cells; HEK-293 ATXN2-luciferase reporter, luminescence, 24 h; Potency, µM (series often up to 57 µM), without a hit: at the highest dose activity change, negative = inhibition, actives largely listed as inhibitors; 0.72% of 360,000 active; further: on the % scale 0 is the no-effect control and ±100 the full control effect; nearly all actives have a fitted effect of over 55% in size
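ATXN2-luciferase reporter cells (luciferase flanked by upstream and downstream ATXN2 gene portions) were treated 24 h at 37 °C with compounds at up to 57 uM. SteadyGlo luminescence gave expression; GF-AFC fluorescence gave viability.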
A549 tox = counter-screen for Nrf2 inhibitors: cytotoxicity in A549 cells; A549 ARE-Fluc cells, CellTiter-Fluor viability, 18-24 h; Potency, µM (highest dose often 46 µM), without a hit: at the highest dose activity change, negative = cytotoxicity, hits mostly inhibitors; 0.16% of 390,000 active; AID 504648; further: on the % scale 0 is the no-effect control and ±100 the full control effect
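A549 ARE-Fluc cells in 5% FBS OPTI-MEM, 5000 cells/well, rested 2 h then exposed to compounds in concentration-response for 18-24 h at 37 °C. Viability by CellTiter-Fluor fluorescence (Ex 405/Em 525) after 30 min; luciferase luminescence (BugLite, 15 min, RT) read afterwards.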
HepG2 tox-1 = HepG2 cytotoxicity, counter-screen for TGF-b inhibitors | HepG2 CAGA-GFP viability, ATP luminescence, 18 h | Potency, µM (doses to about 46.1 µM), for inactives: top-dose activity change, negative = cytotoxicity, most hits filed as cytotoxic | 0.76% of 410,000 active
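HepG2 CAGA-GFP cells (1000/well, DMEM with 1% FBS) received compound, then TGF-beta at 500 pg/mL final, and were incubated 18 hours at 37 degrees C. Viability was read by CellTiter-Glo luminescence. Media-only wells were set as complete cell-killing and DMSO as no toxicity.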
TGFb CAGA inh = TGF-b pathway inhibition, cherry-pick retest; shares compounds with TGFb SMAD3 inh; HepG2 CAGA-GFP TGF-b reporter, GFP fluorescence, 18 h; cells stimulated with TGF-beta, 500 pg/mL; Potency, µM (doses to about 46.1 µM), for inactives: at the highest dose activity, negative = inhibition, usual class: inhibitors; 63% of 1,600 active; further: on the % scale 0 is the no-effect control and ±100 the full control effect; nearly all actives have a fitted effect of over 65% in size
HepG2 tox-2 = counter-screen for TGF-b inhibitors: cytotoxicity in HepG2 cells; shares compounds with TGFb SMAD3 inh; HepG2 CAGA-GFP viability, ATP luminescence, 18 h; cells stimulated with TGF-beta, 500 pg/mL; Potency, µM (top dose mostly 46.1 µM), without a hit: at the highest dose activity, negative = cytotoxicity, most hits filed as inhibitors; 27% of 1,600 active; further: on the % scale 0 is the no-effect control and ±100 the full control effect; nearly all actives have a fitted effect of over 70% in size
TGFb CCL64 inh = blocks TGF-b signaling in CCL64 reporter cells; CCL64 CAGA-GFP reporter, TGF-b stimulated, GFP fluorescence, 18 h; AID 720536; 41% of 1,600 active; Potency, µM (titrated, usually from 46.1 µM), without a hit: at the highest dose activity, negative = inhibition, hits mostly inhibitors; shares compounds with TGFb SMAD3 inh; further: nearly all actives have a fitted effect of over 65% in size
TGFb COP inh = validation of TGF-b inhibitors in HepG2 COP promoter reporter | HepG2 COP-GFP TGF-b reporter, GFP fluorescence, 18 h; cells stimulated by added recombinant TGF-beta | Potency, µM (highest dose often 46.1 µM), for inactives: at the top dose activity, negative = inhibition, actives largely listed as inhibitors | shares compounds with TGFb SMAD3 inh | 3% of 1,600 active; further: nearly all actives have a fitted effect of over 70% in size
The depositor's hits bear a star; i = inactive; ? = inconclusive; / = no result given; [ ] = remark or other dose. In the library only some 3.8% were active in any assay of this set; here they are far more common. The call rests on the fitted dose curve; in most records, active means well fitted curve in the direction sought with a large enough effect; inconclusive means small, poorly fitted or top-dose-only effect, or another doubt; inactive means no such curve, though single readings can be large; an effect the other way counts as inactive or inconclusive. Potency means the concentration at half of the fitted maximal effect.

SMILES	ATXN viability	TGFb SMAD3 inh	Nrf2 inh	ATXN2 expr inh	A549 tox	HepG2 tox-1	TGFb CAGA inh	HepG2 tox-2	TGFb CCL64 inh	TGFb COP inh
COc1ccccc1CCC(=O)N(C)CC(=O)Nc1ccc(Cl)c(C(F)(F)F)c1	i	11µM*	?	-8%	?	-9%	?	-20%	?	-1%
COc1ccc(CNc2nc3c(c(=O)n(C)c(=O)n3C)n2Cc2ccccc2Cl)cc1	i	0%	6%	7%	-2%	-40%	/	/	/	/
CCCSc1nsc(NC(=O)Nc2ccc(F)cc2F)n1	/	8.9µM*	?	/	-30%	-83%	6.5µM*	5.8µM*	7.3µM*	82%
Cc1cccc(C)c1NC(=S)N=Nc1c(O)n(C)c2ccc(S(=O)(=O)N3CCOCC3)cc12	i	-6%	-8%	?	-3%	-24%	/	/	/	/
Cc1cc(C)nc(NC(=O)Nc2ccc(F)cc2F)n1	i	0%	?	18%	1%	3%	/	/	/	/
Cc1cc(NC(=O)c2sc(Nc3ccc(F)c(Cl)c3)nc2N)no1	?	5%	?	-13%	-11%	-18%	/	/	/	/
Cc1ccc(S(=O)(=O)N2CCOCC2)cc1C(=O)Nc1nc(-c2ccccn2)cs1	?	?	9.2µM*	?	-12%	-5%	9.2µM*	?	?	9%
COc1ccc(/C(N)=N/O)c(OC)c1	i	3%	15%	4%	-1%	3%	/	/	/	/
Cn1ccc2cc(-c3csc(N4CCC(C(N)=O)CC4)n3)ccc21	i	3%	7%	5%	-5%	-26%	/	/	/	/
COc1ccc2cc(-c3ccccc3F)ncc2c1	i	?	?	67%	20%	-31%	-9%	-21%	0%	9%
c1nc(NCCCN2CCOCC2)c2cc(-c3ccc4c(c3)OCO4)ccc2n1	/	/	-27%	/	15%	/	/	/	/	/
O=C(COC(=O)c1cccc(F)c1)Nc1cccc(S(=O)(=O)N2CCCCC2)c1	i	-1%	/	/	/	17%	/	/	/	/
NC(=O)c1cccc(-c2ccnc3c2CC(C(=O)Nc2cccc(C(F)(F)F)c2)O3)c1 (centres undefined)	i	13µM*	/	?	/	-27%	21µM*	-28%	7%	31%
Oc1c(C(c2ccccn2)N2CCCCC2)cc(Cl)c2cccnc12 (centres undefined)	i	7.9µM*	?	?	?	-41%	?	?	?	0%
CCCn1c(=O)n(-c2ccccc2Cl)c(=O)c2sc3ccccc3c21	?	-9%	7%	4%	-2%	-1%	/	/	/	/
O=C(Nc1ccc([N+](=O)[O-])cc1)Nc1cnccn1	i	?	-35%	-25%	-16%	-51%	?	?	?	13%
CC1CCN(C(=O)c2ccc3c(c2)C(=O)c2ccccc2-3)CC1	/	-5%	/	/	/	1%	/	/	/	/
Cc1cc(C)c2c(N)c3ccccc3nc2n1	/	11µM*	?	?	/	10%	21µM*	18µM*	13µM*	5%
Cc1ccc2nc(-c3ccccn3)c(Nc3ccc(F)cc3)n2c1	?	0%	?	?	-29%	-14%	/	/	/	/
Cc1csc(-c2cnn(-c3ccccc3)c2NC(=O)c2cccc(C(F)(F)F)c2)n1	i	-5%	-2%	87%	-1%	-2%	/	/	/	/
O=c1c2ccccc2c(=O)n(Cc2ccccc2)n1Cc1ccccc1	i	11µM*	?	-22%	19%	-16%	?	-29%	18µM*	?
O=C(OCc1ccccc1)c1ccc(NCc2cc(O)ccc2O)cc1	/	10µM*	16%	10µM*	-22%	-66%	5.2µM*	16µM*	2.1µM*	-10%
OC(c1ccccc1)c1nc2ccccc2n1Cc1c(F)cccc1Cl (centres undefined)	?	?	-3%	-9%	-14%	-31%	/	/	/	/
COCCNC(=O)C1(C)CCCN(C(=O)c2ccc3snnc3c2)C1 (centres undefined)	i	-6%	/	1%	/	-20%	/	/	/	/
COC(=O)c1ccc(CNC(=O)CSc2nnc(COc3ccccc3)n2C)o1	i	?	-9%	-1%	-4%	3%	-11%	12%	3%	8%
SMILES	ATXN viability	TGFb SMAD3 inh	Nrf2 inh	ATXN2 expr inh	A549 tox	HepG2 tox-1	TGFb CAGA inh	HepG2 tox-2	TGFb CCL64 inh	TGFb COP inh
COc1cccc(/C=N/Nc2ncnc(Cl)c2N)c1O	11µM*	7.1µM*	-25%	?	-10%	-27%	?	12µM*	5.2µM*	57%
COc1ccc(Cc2c(-c3cccc(Br)c3)nc3ccc(Br)cn23)c(C)c1	i	?	/	36%	/	-26%	?	?	?	-3%
Cc1ccc(NC(=O)Cc2cc(C(=O)O)c3ccccc3n2)c(C)c1	i	8.9µM*	5.8µM*	/	?	-53%	?	?	7.3µM*	44%
NC(=O)c1cc([N+](=O)[O-])c(Cl)cc1NCc1ccncc1	?	?	5%	-4%	-11%	6%	18µM*	-28%	-9%	18%
Cc1ccc(C(=O)Nc2nc(C)c(C(=O)Nc3ccc4c(c3)CCC4)s2)cc1	?	11µM*	?	24%	-17%	-3%	15µM*	?	8.2µM*	22%
CCc1nc2c(OCc3cc(Cl)cc(Cl)c3)cccn2c1N(C)C(=O)c1ccc(OC)cc1	?	4µM*	/	?	/	-31%	?	?	?	49%
